PubChem BioAssay (NCI)
Compounds without any hit were thinned out: in the full panel of roughly 83,000, 20% have a hit.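 Activity criterion: percent growth below 10, measured after cells in 96-well plates were exposed to a single compound concentration for 48 hours.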 Activity calls are given as the source filed them.

Key:
Experiment in all cases: NCI-60 one-dose screen, 48 h (100 = growth as untreated, 0 = no growth, -100 = all killed)
[1] = test system: SR leukemia; conditions: 10 µM unless noted
[2] = test system: RPMI-8226 leukemia; conditions: 10 µM unless noted
[3] = test system: OVCAR-8 ovarian; conditions: 10 µM unless noted
[4] = test system: OVCAR-5 ovarian; conditions: 10 µM unless noted
[5] = test system: OVCAR-4 ovarian; conditions: 10 µM unless noted
[6] = test system: SK-OV-3 ovarian; conditions: 10 µM unless noted
[7] = test system: IGROV1 ovarian; conditions: 10 µM unless noted
[8] = test system: OVCAR-3 ovarian; conditions: 10 µM unless noted
[9] = test system: HS 578T breast; conditions: 10 µM
[10] = test system: NCI/ADR-RES ovarian; conditions: 10 µM unless noted
[11] = test system: T-47D breast; conditions: 10 µM unless noted
[12] = test system: BT-549 breast; conditions: 10 µM unless noted
[13] = test system: MDA-MB-435 melanoma; conditions: 10 µM unless noted
[14] = test system: SW-620 colon; conditions: 10 µM unless noted
[15] = test system: MCF7 breast; conditions: 10 µM unless noted
[16] = test system: HCT-116 colon; conditions: 10 µM unless noted
[17] = test system: HCC-2998 colon; conditions: 10 µM
[18] = test system: KM12 colon; conditions: 10 µM unless noted

Measured: growth

CCCCCCCC(=O)SCC/C=C/[C@@H]1CC(=O)NCc2nc(co2)C2=N[C@@](C)(CS2)C(=O)N[C@@H](C(C)C)C(=O)O1
active: [2] 3.09% | [3] 0.95% | [4] -5.93% | [6] -12.7% | [7] -23.2% | [8] -45.6% | [9] 4.63% | [10] 5.57% | [11] -5.12% | [13] -31.8% | [14] -29.2% | [16] -63.2% | [17] -68.8% | [18] 1.36%
inactive: [1] 10.7% | [5] 12.2% | [12] 13.2% | [15] 14.9%

CC(=O)C1=C(C)NC(SCc2nnc(-c3ccc(C)cc3)o2)=NC1c1ccc(F)cc1 (stereo not drawn)
inactive: [1] 80.9% | [2] 83.7% | [3] 97% | [4] 89.6% | [5] 108% | [6] 108% | [7] 89% | [8] 105% | [9] 112% | [10] 98.2% | [11] 74.4% | [12] 86.1% | [13] 107% | [14] 110% | [15] 95.4% | [16] 93.6%

CN(N)c1nc2sc3c(c2c(=O)[nH]1)CCCC3
inactive: [1] 104% | [2] 103% | [3] 102% | [4] 131% | [5] 103% | [6] 82.7% | [7] 90.1% | [8] 99.7% | [9] 94.6% | [10] 104% | [11] 76.6% | [12] 91.2% | [13] 97.1% | [14] 101% | [15] 83.4% | [16] 94.9% | [17] 96%

CC(=O)O[C@]1(C)C[C@H](O)[C@]2(O)C=CO[C@H](O[C@@H]3O[C@H](CO)[C@@H](O)[C@H](O)[C@H]3O)[C@@H]21
inactive: [1] 92.3% | [2] 104% | [3] 110% | [4] 103% | [5] 99.8% | [6] 102% | [7] 100% | [8] 108% | [9] 112% | [10] 107% | [11] 92% | [12] 94.6% | [13] 102% | [14] 113% | [15] 94.4% | [16] 98.1% | [17] 116%

COC(=O)C1=C(C(=O)OC)C23C=C(C)C1C2=C(C)C1(CC1)[C@@](C)(O)C3=O (stereo partly drawn)
active: [4] -3.58% | [5] 1.65% | [6] -21.6% | [7] 3.08% | [8] -2.36% | [10] -3.49% | [11] -3.03% | [12] -35.7% | [13] -18.2% | [16] 5.3% | [17] -22.1%
inactive: [1] 66.6% | [2] 92.3% | [3] 12.7% | [9] 23.2% | [14] 78.1% | [15] 11.3%

COc1ccc(OC)c(NC2=C(SCCc3ccccc3)C(=O)c3ccccc3C2=O)c1
inactive: [1] 70.7% | [2] 74% | [3] 94.5% | [4] 99.3% | [5] 58.4% | [6] 88.5% | [7] 75.7% | [8] 83.4% | [9] 70.8% | [10] 76.5% | [11] 70.6% | [12] 79.5% | [13] 94.7% | [14] 94% | [15] 69.7% | [16] 72.3% | [17] 102% | [18] 76.7%

COc1cnc2c(c1)C(=O)c1c-2n(CCCN2CCC(O)CC2)c(=O)c2cc(Cl)ccc12
inactive: [3] 46.1% | [4] 101% | [5] 70% | [6] 27.8% | [7] 55.6% | [8] 80.9% | [9] 86.7% | [10] 28.3% | [11] 42.8% | [12] 46.9% | [13] 76.1% | [17] 51.5% | [18] 45%
active: [1] -16.9% | [2] 8.25% | [14] -32.1% | [15] 0.872% | [16] -60%

Cc1cc(NCC(=O)Nc2ccc(-c3nc4ccccc4s3)cc2)no1
inactive: [1] 69.9% | [2] 98.4% | [3] 96.4% | [4] 119% | [5] 111% | [6] 120% | [7] 88.5% | [8] 99.3% | [9] 101% | [10] 103% | [11] 80.3% | [12] 94.7% | [13] 104% | [14] 113% | [15] 35.9% | [16] 90.7% | [17] 99.2% | [18] 102%

O=C1OCC2=C1C(c1cccc(F)c1)c1cc3c(cc1N2CCO)OCCO3 (stereo not drawn)
inactive: [1] 12.3% | [2] 22.1% | [3] 24.4% | [4] 30.8% | [5] 45% | [6] 27.1% | [7] 26.3% | [9] 31.4% | [11] 46.8% | [12] 43.6% | [14] 26.8% | [15] 15.6% | [16] 11.2%
active: [8] -13.9% | [10] 6.36% | [13] -40.7% | [17] 8.09%

CC(=O)C(C(C)=O)C(c1ccccc1)C(C(C)=O)C(C)=O
inactive: [1] 105% | [2] 98.7% | [3] 96.5% | [4] 102% | [5] 87.1% | [6] 95.4% | [7] 104% | [8] 116% | [9] 99.8% | [10] 94.5% | [11] 102% | [12] 105% | [13] 104% | [14] 110% | [15] 90.2% | [16] 91.3% | [17] 106% | [18] 110%

O=C(Nc1ccc(N=Nc2ccccc2)cc1)c1cccc2ccccc12
inactive: [1] 23.3% | [2] 66.1% | [3] 78.7% | [4] 92.5% | [5] 75.8% | [6] 64.5% | [7] 80.4% | [8] 37.1% | [9] 72.6% | [10] 49.3% | [11] 66.3% | [12] 53.5% | [14] 40% | [15] 42% | [16] 36.1% | [17] 78.5% | [18] 47.7%
active: [13] -17.2%

CCN(CC)C(=O)C[N+](C)(C)CCOC(c1ccccc1)c1ccccc1
inactive: [1] 108% | [2] 114% | [3] 110% | [4] 100% | [5] 89.5% | [6] 107% | [7] 102% | [8] 103% | [9] 112% | [10] 99.1% | [11] 105% | [12] 99.3% | [13] 93.2% | [14] 111% | [15] 93.4% | [16] 99.4% | [17] 93% | [18] 102%

O=C(Cn1ccc2ccccc21)Nc1ccc(-c2nc3ccccc3s2)cc1
inactive: [1] 95.5% | [2] 100% | [3] 105% | [4] 104% | [5] 103% | [6] 102% | [7] 73.8% | [8] 102% | [9] 97.7% | [10] 100% | [11] 90.6% | [12] 105% | [13] 104% | [14] 106% | [15] 38.2% | [16] 102% | [17] 103% | [18] 106%

O=C1CC(c2cccc(F)c2)c2c(n[nH]c2-c2ccc(Cl)cc2)N1 (stereo not drawn)
inactive: [1] 89.3% | [2] 81.8% | [3] 85.9% | [4] 84.7% | [5] 95.4% | [6] 86.4% | [7] 101% | [8] 100% | [9] 91.2% | [10] 93.9% | [11] 55.8% | [12] 92.4% | [13] 99.5% | [14] 114% | [15] 96.5% | [16] 74.4% | [17] 102%

COc1cc(C(=O)NNC(=O)c2ccc(NC(=O)CCl)cc2)cc(OC)c1OC
inactive: [1] 45.8% | [2] 97.8% | [3] 82.2% | [4] 170% | [5] 88.4% | [6] 99.1% | [7] 75.1% | [8] 62.4% | [9] 90.5% | [10] 102% | [11] 64.3% | [12] 66.8% | [13] 92.5% | [14] 65.5% | [15] 61.8% | [16] 44.5% | [17] 88.7%

COc1ccc(-c2nocc2-c2cc(OC)c(OC)c(OC)c2)cc1
active: [8] -10.9% | [10] -19.5% | [13] -54.4% | [16] 6.36%
inactive: [1] 23.6% | [2] 30.7% | [3] 28.4% | [4] 51% | [5] 45.7% | [6] 22.5% | [7] 46.6% | [9] 27.4% | [11] 39.6% | [12] 48.5% | [14] 21.4% | [15] 24.3% | [17] 13.4% | [18] 12.4%

O=C1CC(c2ccc3c(c2)OCO3)c2ncn(-c3ccc(Cl)cc3)c2N1 (stereo not drawn)
inactive: [1] 24.4% | [2] 38.7% | [3] 29.7% | [4] 71.2% | [5] 59.3% | [6] 37.4% | [7] 60.5% | [9] 47.5% | [10] 14% | [11] 41.3% | [12] 57.5% | [14] 24.3% | [15] 45.5% | [16] 11.4% | [17] 68.1% | [18] 32.7%
active: [8] 7.91% | [13] -42.8%
